# Screening results (PubChem BioAssay)
# aSyn rescue: rescues yeast growth from alpha-synuclein toxicity; Yeast expressing alpha-synuclein, growth rescue, BacTiter-Glo, 24 h; Potency, µM (titrated, usually from 46.1 µM), for the others: top-dose growth rescue (activation), most hits filed as activators; hit rate 0.14% among 370,000; AID 652106; also: potency is read from the fitted curve at half-maximal effect; % of control where 0% means no effect; nearly all actives have a fitted effect of over 65% in size
#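 Screening used galactose-induced yeast with toxic alpha-synuclein levels, exposed to compound for 24 hr at 30 deg C. Cell growth, read with BacTiter-Glo luminescence, gave the measured signal.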
# Abeta yeast res: restores growth of yeast expressing A-beta42 peptide; yeast expressing A-beta42, growth rescue, OD600, 48 h; response scale: 0% DMSO, 100% iron-clioquinol control; Potency, µM (top dose mostly 46.1 µM), usual class: activators; hit rate 0.063% among 410,000; also: potency is read from the fitted curve at half-maximal effect; nearly all actives have a fitted effect of over 55% in size
#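 Growth rescue measured by 600 nm absorbance after 48 h yeast culture at 30 C with compound. Values normalized between DMSO and an equimolar ferric chloride plus clioquinol control.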
# PTHR1 agonist: agonists of human PTHR1 parathyroid hormone receptor; Potency, µM (titrated, usually from 115 µM), for inactives: top-dose activation, actives largely listed as activators; HEK293 GP2 PTHR1 cells, GloSensor cAMP luminescence, 1 h; AID 743266; hit rate 0.075% among 410,000; also: potency is read from the fitted curve at half-maximal effect; nearly all actives have a fitted effect of over 55% in size
# Target sequence (Q03431 whole entry, looked up): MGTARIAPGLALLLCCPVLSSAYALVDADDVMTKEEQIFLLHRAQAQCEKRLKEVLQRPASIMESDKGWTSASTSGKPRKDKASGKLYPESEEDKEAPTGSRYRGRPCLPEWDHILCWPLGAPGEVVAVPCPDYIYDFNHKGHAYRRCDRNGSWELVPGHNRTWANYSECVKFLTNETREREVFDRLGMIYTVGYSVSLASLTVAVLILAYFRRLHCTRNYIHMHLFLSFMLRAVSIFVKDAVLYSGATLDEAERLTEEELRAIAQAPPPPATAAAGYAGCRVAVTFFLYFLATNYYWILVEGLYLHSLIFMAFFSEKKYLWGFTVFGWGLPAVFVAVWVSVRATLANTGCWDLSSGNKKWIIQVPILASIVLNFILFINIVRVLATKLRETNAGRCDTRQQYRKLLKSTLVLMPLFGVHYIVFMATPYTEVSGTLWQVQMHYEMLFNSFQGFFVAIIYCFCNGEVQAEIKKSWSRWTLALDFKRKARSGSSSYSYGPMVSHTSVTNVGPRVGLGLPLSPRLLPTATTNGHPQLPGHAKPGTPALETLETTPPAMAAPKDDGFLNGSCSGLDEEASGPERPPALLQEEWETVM
#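 HEK-293-derived GP2 cells expressing PTHR1 and a GloSensor cAMP reporter, 3,000/well, plated overnight, given luciferin plus IBMX (each 0.5 mM as added) for 1 h at 37 °C, then compound for 1 h at 37 °C. Luminescence was read after 15 min at room temperature.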
# LDHA inh: inhibitors of human lactate dehydrogenase A | hit rate 0.15% among 480,000 | activity change, % (values are at about 110 or 230 µM) | P00338 | AID 1347041 | purified LDHA, NADH/diaphorase-resazurin fluorescence; hits give low values; in the data active = activity change below about -30%; inconclusive = mostly about -25% to -30%;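 also: plate controls were DMSO wells for no effect and wells without enzyme for full effect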
#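 Enzyme activity of human lactate dehydrogenase 5 (2 nM; 0.06 mM NADH, 0.2 mM pyruvate, 5 min, RT) is measured via a resazurin/diaphorase fluorescence readout of residual NADH.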
# FUS yeast rescue: suppressors of FUS proteinopathy in yeast. S. cerevisiae FUS-expressing, growth rescue, OD600, 24 h. Potency, µM (highest dose often 76.6 µM), most hits filed as activators. hit rate 0.24% among 390,000. AID 1347120;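 also: potency is read from the fitted curve at half-maximal effect; plate controls were DMSO vehicle for no effect and reference control for full effect; nearly all actives have a fitted effect of over 55% in size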
#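 Cultures pregrown in 2.5% raffinose medium are shifted to minimal medium containing 2% galactose to express toxic FUS. Compounds are tested at several concentrations. After 24hr at 30C, growth is quantified at 600 nm absorbance.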
# TDP-43 yeast inh: TDP-43 toxicity inhibition in yeast | hit rate 1.8% among 410,000 | AID 652104 | TDP-43 expressing yeast growth rescue, BacTiter-Glo, 24 h | Potency, µM (highest dose often 46.1 µM), without a hit: at the highest dose growth rescue (activation), most hits filed as activators; also: potency is read from the fitted curve at half-maximal effect; % of control where 0% means no effect; nearly all actives have a fitted effect of over 50% in size
#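 Luminescence from BacTiter-Glo reports growth of TDP-43-expressing yeast after 24 hr at 30 deg C with compound. Cells were raffinose-pregrown to mid-log, then seeded in galactose medium at OD600=0.02.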
# Starred values were filed as active, the others as inactive; i = inactive; ? = inconclusive; . = no result given; [ ] = another dose, or the depositor's remark. In the library only some 1.9% were active in any assay of this set; here they are far more common. Unless noted, calls follow the shape of the dose curve; as a rule, active = well fitted curve in the direction sought with a large enough effect; inconclusive = small, poorly fitted or top-dose-only effect, or another doubt; inactive = no such curve, though single readings can be large; an effect the other way counts as inactive or inconclusive.
SMILES,aSyn rescue,Abeta yeast res,PTHR1 agonist,LDHA inh,FUS yeast rescue,TDP-43 yeast inh
CCOC(=O)c1c(C)c2ccccc2n2cc(CN3CCOCC3)c(C#N)c12,.,.,.,13,.,.
Cc1ccc(Cl)cc1N(C)C(=O)c1cc2ccc3cccnc3c2[nH]1,.,i,-22%,6,?,25µM*
Cc1c(Cl)ccc2sc(N3CCN(C(=O)c4ccco4)CC3)nc12,.,i,-18%,-3,?,32µM*
COc1ccc(NC(=O)c2cc(-c3ccc(F)cc3OC)n[nH]2)c(OC)c1,-7%,i,-4%,-5,i,20%
COc1ccc([C@H]2CC(=O)C=C(c3cc(C)ccc3OC)C2)cc1,8%,i,-1%,1,i,?
CN(C)c1oc(-c2ccco2)nc1S(=O)(=O)c1ccc(F)cc1,.,.,.,-1,.,.
COc1ccc(Nc2nc(-c3cccc(OC)c3O)nc3ccccc23)cc1,3%,i,-17%,3,?,18µM*
Cc1ccc(C(=O)C(C)Sc2nc(CN3CCOCC3)nc3ccccc23)cc1 (stereo not given),.,.,.,-1,.,.
O=S(=O)(NC(=S)NC1CCCCC1)c1ccc(Br)cc1,11%,i,i,-9,i,20µM*
Brc1ccc(CSc2nnc(Cc3c[nH]c4ccccc34)o2)cc1,0%,i,-20%,5,.,8.9µM*
NC(=S)N/N=C/c1cccc(Br)c1,7%,i,-17%,-1,i,20µM*
Cc1csc(NC(=O)c2ccc(C)c([N+](=O)[O-])c2)n1,-10%,i,-31%,2,.,20µM*
O=C1C(=O)N(Cc2cccnc2)C(c2ccccn2)/C1=C(\O)c1ccccc1 (stereo not given),.,.,.,-5,.,.
COc1ccc2cc(CNC(=O)c3nn(C)c(=O)c4ccccc34)ccc2c1,.,.,.,0,.,.
CC(C)c1ccc(NC(=O)NCC(O)c2ccccc2F)cc1 (stereo not given),.,.,.,0,.,.
COc1ccccc1NC(=O)COc1cccnc1[N+](=O)[O-],9%,i,-9%,1,i,7.9µM*
Cc1ccc(C2CCCN2C(=O)Cn2nc(C)c3ccccc3c2=O)cc1 (stereo not given),.,.,.,12,.,.
COc1ccc(OCC(=O)Nc2ccc3oc(-c4ccccc4C)nc3c2)cc1,.,.,.,-12,.,.
CCCCN1C(=S)NC[C@@H]1Cc1cccc2ccccc12,6%,i,-66%,-4,?,?
CCCCn1c(SCC(=O)NCc2ccc3c(c2)OCO3)nc2cc(C(=O)OC)ccc2c1=O,.,.,.,3,.,.
CCOc1ccc(C(=O)Nc2ccc3c(c2)OCCO3)cc1Br,.,i,-36%,-7,i,18µM*
O=C(Nc1ccc(F)c(Cl)c1)C1CCCC1,-20%,i,i,6,i,-23%
CCOC(=O)N1CCN(S(=O)(=O)c2ccc(OC)c3ccccc23)CC1,0%,?,-12%[57.5 µM],-2,i,13µM*
Cc1nc(-c2ccc(NC(=O)c3ccc(Br)o3)cc2)cs1,-31%,i,-7%,-8,i,15%
CCOC(=O)N1CCN(c2nc(-c3ccc(F)cc3)cs2)CC1,-17%,i,-10%[57.5 µM],-1,i,20µM*
SMILES,aSyn rescue,Abeta yeast res,PTHR1 agonist,LDHA inh,FUS yeast rescue,TDP-43 yeast inh
Fc1cccc(CNCCN2CCCC2)c1,.,.,.,-2,.,.
Cn1nc(C(=O)Nc2sc3c(c2C#N)CCCC3)ccc1=O,1%,i,45µM*,2,i,-11%
Cc1ccccc1CN1c2ccccc2S(=O)(=O)c2ccccc21,.,i,-35%,1,i,2%
COc1ccc(C2(c3ccc(OC)cc3)NC(=O)N(CC(=O)NC3(C#N)CCCCC3)C2=O)cc1,1%[1.84 µM],i,-16%,-4,14µM*,-5%
CN1CCCN(C(=O)c2cc3cc(Cl)ccc3oc2=O)CC1,.,.,.,3,.,.
CCc1cc(=O)oc2cc(OC(C)C(=O)NCc3ccc(S(N)(=O)=O)cc3)ccc12 (stereo not given),.,.,.,6,.,.
O=C(NC(=S)N1CCN(c2ccc([N+](=O)[O-])cc2Cl)CC1)c1ccco1,-4%,i,-36%,1,.,-2%
CN(C)c1nc(OCCNC(=O)Nc2ccc(Cl)cc2)nc(N(C)C)n1,1%,i,i,0,i,-9%
CC(C)NC(=S)N/N=C/C(Cl)=C/c1ccccc1,.,.,.,7,.,.
CC(=O)Nc1cc2c(cc1[N+](=O)[O-])-c1ccccc1C2=NO,8%,i,-17%,-2,.,0%
C[C@]12c3[nH]c4ccc(Cl)cc4c3CCN1C(=O)[C@@H](CC(=O)NCC13CC4CC(CC(C4)C1)C3)C[C@@H]2C(=O)N1CCCCC1,16µM*,i,i,4,i,19%
Cn1nc(C(=O)Nc2cc(Cl)ccc2N2CCCCC2)c2ccccc2c1=O,.,.,.,-1,.,.
O=C(/C=C/c1ccc(F)cc1)NC(=S)NNC(=O)[C@H]1C[C@@H]1c1ccccc1,10µM*,?,-19%,-10,i,6.3µM*
Cc1cccc(C(=O)N2CCN=C2SCc2ccc([N+](=O)[O-])cc2)c1,4%,i,-38%,0,i,10µM*
O=C1c2cc3c(cc2CCC1c1ccc2c(c1)OCO2)OCO3 (stereo not given),-4%,i,-12%,9,i,16µM*
Cc1nc2c(OCc3ccc(F)cc3)cccn2c1N(C)C(=O)CCC1CCCC1,0%,i,-7%,21,i,0%
O=C(CSc1cccc[n+]1[O-])c1cc(Cl)ccc1Cl,12%,?,i,-3,i,11µM*
O=C(N/N=C/C=C/c1ccco1)c1ccccc1Cl,9%,i,11%,1,40µM*,-7%[1.82 µM]
CC(C)C(=O)Nc1nc2c(s1)C(=O)CC(C)(C)C2,.,.,.,-15,.,.
CCc1ccc(N2CCC(CN)C2)cc1 (stereo not given),.,.,.,-25,.,.
CCOC(=O)c1ccc2[nH]c3c(c2c1)CCCC3,-2%,i,i,0,i,25µM*
